Among the data in PubChem BioAssay AID651932 (Southern Research Specialized Biocontainment Screening …, 2012) are outcome values, retold here.

Activity calls are given as the source filed them. How the calls were made is not given here.

A short description of this assay: RSV cytopathic effect inhibition in HEp-2, counter-screen for VEEV inhibitor project, HEp-2 cells, set 2 (AID 651932). The following applies: series mostly up to 25 µM.
On to `CCN1CCN(Cc2nc3ccc([N+](=O)[O-])cc3c(=O)n2-c2ccccc2F)CC1`, for which the outcome was inactive.
The result for `CN1CCN(C)C(=Nc2ccc([N+](=O)[O-])cc2C(=O)Nc2ccccc2)C1` reads “inactive”.
The result for `COc1ccc(NC(=O)c2cc([N+](=O)[O-])ccc2N=C2CN(C)CCN2C)cc1` reads “inactive”.
In the case of `CCN1CCN(C)CC1=Nc1ccc([N+](=O)[O-])cc1C(=O)Nc1ccccc1`, the call was inactive.
